High-throughput results: PubChem, National Center for Advancing Translational Sciences (NCATS)
HCMV antiviral: inhibitors of human cytomegalovirus; HFF cells, HCMV-luciferase reporter, 72 h; stronger effect = lower value; activity change, negative = inhibition, % at 57.5 µM; 410,000 tested, 4.5% active; AID 1259415; in the data active = activity change below about -60%; inconclusive = no clear call, values can overlap the other calls; inactive = above about -39%
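Compounds were evaluated in HFFs infected with an HCMV luciferase reporter virus (MOI 1 PFU/cell). Luciferase in lysates collected 72 h post infection served as the replication measure.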
HCV inh: inhibitors of hepatitis C virus infection. Huh7.5.1 HCVcc-Cre infection, luciferase reporter, 44 h. Potency, µM (series often up to 41.8 µM), without a hit: at the top dose activity change, negative = inhibition, actives largely listed as inhibitors. 340,000 tested, 3.4% active. AID 651820; also: potency is read from the fitted curve at half-maximal effect
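Cells (1,000/well) were plated 4 h before compound, then infected with HCVcc-Cre virus (~0.5 moi). After 44 h further culture, infection was read as luciferase luminescence following a 15 min substrate incubation at room temperature.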
Pf growth 48h: inhibits P. falciparum growth in the first generation, 48 h; P. falciparum luciferase growth in erythrocytes, 48 h; Potency, µM (series often up to 28.7 µM), without a hit: at the highest dose activity change, negative = inhibition, hits mostly inhibitors; 310,000 tested, 5.9% active; AID 504832; also: potency is read from the fitted curve at half-maximal effect
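Firefly luciferase activity from engineered P. falciparum reports growth; inhibitors lower the luminescent signal. Cultures contained 2% hematocrit erythrocytes at 0.1% final parasitemia.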
Pf growth 96h: P. falciparum growth inhibition at 96 hours. P. falciparum luciferase reporter growth, 96 h. Potency, µM (highest dose often 28.7 µM), for inactives: at the top dose activity change, negative = inhibition, usual class: inhibitors. 320,000 tested, 6.9% active; also: potency is read from the fitted curve at half-maximal effect
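96 h incubation, 37 C, 5% CO2, of luciferase-reporter P. falciparum-infected RBCs (2% hematocrit, 0.05% parasitemia final) with test compounds; endpoint luminescence.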
* = called active by the depositor; i = inactive; ? = inconclusive; · = no result shown; ! = not active in a repeat; [ ] = another dose, or the depositor's remark. Only some compounds are listed: those with a hit (about 13% of all), similar ones and a draw of the others. Unless noted, calls follow the shape of the dose curve; as a rule, active = well fitted inhibition curve with a large enough effect; inconclusive = small, poorly fitted or top-dose-only effect, or another doubt; inactive = no such curve, though single readings can be large or run the other way. % is scaled to controls: 0 for no effect and ±100 for the full control effect.

SMILES	HCMV antiviral	HCV inh	Pf growth 48h	Pf growth 96h
CCOc1ccc(C2NC(=O)Cc3cc(OC)c(OC)cc32)cc1 (stereo unspecified)	41	12%	-28%	?
CCOC(=O)C1=C(N)Oc2c(oc(CO)cc2=O)C1c1ccc(F)cc1 (stereo unspecified)	-32	?	?	-9%
Cc1ccc(CNC(=O)c2nc(SCc3ccc(F)cc3)ncc2Cl)cc1	-31	·	·	·
CCOC(=O)C(=Cc1ccc(Br)cc1)C(=O)OCC	-100*	?	?	?
CC(=O)NC1=C(NC2CCS(=O)(=O)C2)C(=O)c2ccccc2C1=O (stereo unspecified)	-12	7.1µM*	10µM*	?
Cc1cccc2cc(C#N)c(SCC(=O)NNC(=O)Cc3ccccc3)nc12	-63*	-22%	52%	54%
CC(CNS(=O)(=O)c1ccc2c(c1)CC(=O)N2C)c1ccccc1 (stereo unspecified)	7	-7%	9.3µM*	10µM*
Cc1ccc(Sc2c(C)nn(C(C)(C)C)c2OC(=O)CC(C)C)cc1	3	·	·	·
COc1ccc(-c2csc(NC(=O)c3ccc(OCC(=O)N4CCOCC4)c(OC)c3)n2)cc1OC	-82*	?	9.3µM*	?
CCOC(=O)c1[nH]c(COC(=O)CCCOc2ccccc2)c(C(=O)OCC)c1C	·	-11%	13µM*	?
C=CCNC(=O)CN1CCC(n2nnc3cc(C(F)(F)F)ccc32)CC1	6	0%	-4%	180%
Nc1c(C(=O)NCc2ccco2)c2nc3ccccc3nc2n1Cc1ccccc1	-20	?	?	?
CC1=C(/C=C/C(C)=C\C=C\C(C)=C\C=C\C=C(C)\C=C\C=C(C)\C=C\C2=C(C)C[C@@H](O)CC2(C)C)C(C)(C)C[C@H](O)C1	·	·	15µM*	7.6µM*
COc1ccc(N(CC(=O)NCc2ccc(F)cc2)S(=O)(=O)c2c(C)noc2C)cc1	?	6%	5%	10µM*
COc1ccc(CCNC(=O)c2cnc3sc(N4CCCCCC4)nn3c2=O)cc1	-7	·	·	·
CC(C)c1ccc(C(=O)Nc2cccnc2)cc1	52	-5%	317%	10µM*
CCOc1ccc(NC(=O)CC2C(=O)N(c3ccccc3)C(=O)N2C2CCCC2)cc1 (stereo unspecified)	-6	·	·	·
CCN1C(=O)C(Cc2nc3ccccc3c(=O)n2-c2ccc(OC)cc2)c2ccccc21 (stereo unspecified)	-19	·	·	·
CCOC(=O)CSc1ccc(S(=O)(=O)N2CCC(C)CC2)cc1[N+](=O)[O-]	4	8%	-6%	274%
COc1ccc(-[n+]2c(-c3ccccc3)cc(-c3ccccc3)cc2-c2ccccc2)cc1	-97*	?	0.83µM*	0.29µM*
CC(C)(C)n1nnnc1C(C1CC1)N1C(=O)C(=O)c2ccccc21 (stereo unspecified)	-77*	·	·	·
Cc1cccc(N2CCN(C(=O)C3(S(=O)(=O)c4ccc(Cl)cc4)CC3)CC2)c1C	?	?	-7%	-4%
COc1cccc(-n2c(SCC(N)=O)nc3c(oc4ccccc43)c2=O)c1	-10	·	·	·
Cn1c(N2CCOCC2)c(/C=N/OC(=O)c2cccnc2Cl)c2ccccc21	9	-2%	?	3%
Cc1ccc(C(=O)c2cn(Cc3ccccc3)c3ccccc3c2=O)cc1	-63*	·	·	·
SMILES	HCMV antiviral	HCV inh	Pf growth 48h	Pf growth 96h
CCCCOCCCNC(=O)C[C@@H]1C[C@@]2(C(=O)OCC)CCCC=C2N(Cc2ccc(Cl)cc2Cl)C1=O	-2	·	·	·
O=C(NCc1ccco1)/C(=C\c1cccs1)NC(=O)c1ccsc1	-20	24%	-7%	11%
Cc1ccccc1NC(=S)N(CCc1c(C)[nH]c2ccc(F)cc12)Cc1cccnc1	-2	?	?	?
COc1ccc(NC(=O)N2CCN(c3cccc(C(F)(F)F)c3)CC2)cc1	-16	?	-7%	2%[5.75 µM]
COc1cccc(OCC(O)CN2CCOCC2)c1 (stereo unspecified)	-9	-3%	?	?
O=C(Nc1ccc(Br)c(C(F)(F)F)c1)c1ccc(C(F)(F)F)cc1	-97*	?	?	?
Cn1cnc([N+](=O)[O-])c1Sc1nc(N)nc2c1ncn2C1OC(CO)C(O)C1O (stereo unspecified)	-76*	-25%	·	·
CC1=C(C(=O)NC2CCCCC2C)C2(CCC(C)CC2)OC1=O (stereo unspecified)	1	12%	9.3µM*	-5%
Cc1cnc(CN2CCc3c([nH]c4ccccc34)C2CC(C)C)[nH]1 (stereo unspecified)	29	-19%	13µM*	-1%
Cc1ccc2nc(-c3ccc(C#N)cc3)c(Cc3cccc(F)c3)n2c1	38	·	·	·
O=C(Cc1csc(Nc2nc(=S)[nH]c3ccccc23)n1)NCc1ccc(Cl)cc1	-11	·	-9%	25%
Cc1cc(NC(=O)c2ccc3c(c2)OCCO3)ccc1NC(=O)c1ccco1	-5	?	7%	-17%
O=C(NC1CCN(Cc2ccccc2)CC1)c1ccc(S(=O)(=O)NCc2ccco2)cc1	-30	4µM*	0%	-18%
CC(C)c1ccc(C2c3c(-c4ccccc4O)n[nH]c3C(=O)N2Cc2ccncc2)cc1 (stereo unspecified)	-79*	·	·	·
Fc1cccc(CSc2nc(NCCc3ccccc3)c3ccccc3n2)c1	35	·	·	·
CC(NC(=O)c1ccco1)C(c1cccs1)N1CCN(c2ccc(F)cc2)CC1 (stereo unspecified)	?	10µM*	7.4µM*	·
CCN(CC)c1ccc(N2C(=O)CSC2=S)cc1	7	-16%	?	?
COc1ccc2nc(S(=O)Cc3ncc(C)c(OC)c3C)[nH]c2c1 (stereo unspecified)	66	2.2µM*!	12µM*	3.3µM*
CCCNS(=O)(=O)c1ccc(CCC(=O)Nc2cc(Cl)ccc2Oc2ccccc2)cc1	-2	10µM*	13µM*	-4%
Cc1nc(N2CCN(C)CC2)c2sc(=S)n(C)c2n1	·	?	·	9.3µM*
COc1cc(OC)cc(C2=NC3(CCC(C)CC3)NC2=S)c1 (stereo unspecified)	0	?	10µM*	-7%
Cc1ccc(CNCC(=O)Nc2ccc(C)cc2Br)cc1	-64*	17%	17%	23%
CC(=O)NC1CC(=O)N(c2ccc3c(c2)OCCO3)C1 (stereo unspecified)	11	·	·	·
CCC1CCCCN1S(=O)(=O)c1ccc(C(=O)N(CCCN(C)C)c2nc3cc4c(cc3s2)OCO4)cc1 (stereo unspecified)	-17	13µM*	?	?
